# Bioassay records as filed in PubChem.
# This is a sample that favours compounds with a hit; in the whole collection about 10% have one here.
# JMJD2A Tudor – JMJD2A Tudor domain (human) inhibition | O75164 | AlphaScreen JMJD2A-Tudor / H3K4me3 peptide binding | Potency, µM (titrated, usually from 114 µM), for the others: top-dose activity change, negative = inhibition, most hits filed as inhibitors | 390,000 tested, 4.4% active | AID 504339; note: % is set by controls: 0 for no effect and ±100 for the full control effect; nearly all actives have a fitted effect of over 50% in size
# Target sequence (O75164 whole entry, looked up, the tested form may be a part): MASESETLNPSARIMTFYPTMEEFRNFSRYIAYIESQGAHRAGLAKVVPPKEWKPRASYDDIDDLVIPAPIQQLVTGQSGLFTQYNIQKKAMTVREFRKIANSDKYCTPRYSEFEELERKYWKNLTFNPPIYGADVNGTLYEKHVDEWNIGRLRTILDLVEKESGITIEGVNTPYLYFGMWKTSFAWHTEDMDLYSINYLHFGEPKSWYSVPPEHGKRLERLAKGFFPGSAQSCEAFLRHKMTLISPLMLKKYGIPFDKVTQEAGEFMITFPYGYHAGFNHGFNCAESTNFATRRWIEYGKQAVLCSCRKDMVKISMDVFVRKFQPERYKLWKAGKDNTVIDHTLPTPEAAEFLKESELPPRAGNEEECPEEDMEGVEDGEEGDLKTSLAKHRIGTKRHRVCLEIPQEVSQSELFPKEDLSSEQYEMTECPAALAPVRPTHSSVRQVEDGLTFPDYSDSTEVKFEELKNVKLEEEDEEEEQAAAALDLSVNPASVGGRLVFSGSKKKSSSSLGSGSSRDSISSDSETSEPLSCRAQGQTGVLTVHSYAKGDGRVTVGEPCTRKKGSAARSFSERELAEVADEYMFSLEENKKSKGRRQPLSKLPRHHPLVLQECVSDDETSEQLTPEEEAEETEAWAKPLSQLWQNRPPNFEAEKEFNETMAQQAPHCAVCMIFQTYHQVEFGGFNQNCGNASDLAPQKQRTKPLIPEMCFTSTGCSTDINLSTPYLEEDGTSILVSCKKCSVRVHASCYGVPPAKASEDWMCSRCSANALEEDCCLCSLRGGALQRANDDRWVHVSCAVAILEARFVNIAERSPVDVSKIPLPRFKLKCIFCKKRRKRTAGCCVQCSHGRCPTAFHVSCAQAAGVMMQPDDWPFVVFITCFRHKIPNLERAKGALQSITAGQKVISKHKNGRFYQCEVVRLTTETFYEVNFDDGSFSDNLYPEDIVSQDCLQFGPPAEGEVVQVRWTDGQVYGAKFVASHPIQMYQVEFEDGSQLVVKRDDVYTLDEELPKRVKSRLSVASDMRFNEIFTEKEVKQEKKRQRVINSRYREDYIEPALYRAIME
# G9a inh – G9a (human) methyltransferase inhibition | Q96KQ7 | G9a H3K9 monomethylation, AlphaScreen, 2 h | Potency, µM (doses to about 102 µM), for inactives: at the top dose activity, negative = inhibition, hits mostly inhibitors | 350,000 tested, 8.8% active | AID 504332; note: % is set by controls: 0 for no effect and ±100 for the full control effect; nearly all actives have a fitted effect of over 75% in size
#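 AlphaScreen detection with an anti-monomethyl H3K9 antibody quantified product after a 2 h room-temperature reaction containing 500 nM biotinylated H3K9 peptide, 20 µM SAM and 20 nM enzyme, which had been preincubated 15 min with compound.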
# HP1b chromo inh – blocks HP1-beta chromodomain binding to methylated histone tails; Potency, µM (series often up to 114 µM), without a hit: at the highest dose activity change, negative = inhibition, usual class: inhibitors; P83916; 390,000 tested, 0.56% active; AlphaScreen HP1-beta / biotin-H3K9me3 peptide binding; note: nearly all actives have a fitted effect of over 70% in size
#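 Compound inhibition of the preformed complex between 50 nM HP1-beta and 50 nM biotinylated H3K9me3 peptide was read by AlphaScreen. Buffer was PBS pH 7.4 with 0.01% Tween-20. Incubations ran 30 min at room temperature, with 10 ug/mL donor/acceptor beads.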
# GLS inhibitor – glutaminase GLS (human) inhibition; O94925; GLS enzymatic activity, qHTS titration; Potency, µM (series often up to 45.5 µM), for the others: at the highest dose activity change, negative = inhibition, actives largely listed as inhibitors; 410,000 tested, 0.21% active; AID 624170; note: % is set by controls: 0 for no effect and ±100 for the full control effect
#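 Assay buffer: 45 mM KH2PO4 pH 8.2, 0.02% Tween-20. hKGA acts on L-glutamine (1 mM solution added); product glutamate is reported by an oxidase/peroxidase Amplex Red coupling, with fluorescence taken at baseline and 30 min.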
# BAZ2B inh – inhibitors of human BAZ2B bromodomain; AlphaScreen BAZ2B-H3K14Ac peptide displacement; Potency, µM (titrated, usually from 114 µM), inactives show at the highest dose activity change, negative = inhibition, actives largely listed as inhibitors; 360,000 tested, 4.4% active; AID 504333; note: % is set by controls: 0 for no effect and ±100 for the full control effect; nearly all actives have a fitted effect of over 60% in size
#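 AlphaScreen displacement: compounds (up to 110uM) incubated 30 min at room temperature with a preformed 50 nM BAZ2B/50 nM biotinylated H3K14Ac peptide complex in PBS pH 7.4 with Tween-20. Donor and acceptor beads at 10 ug/mL final added, 20 min light-protected before reading.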
# Numbers without * were called inactive; ? = inconclusive; · = not tested or not shown; [ ] = dose if it differs, or a comment. Calls come from the whole dose curve; as a rule, active = well fitted curve in the direction sought with a large enough effect; inconclusive = small, poorly fitted or top-dose-only effect, or another doubt; inactive = no such curve, though single readings can be large; an effect the other way counts as inactive or inconclusive. Potency is the fitted concentration of half-maximal effect.
SMILES,JMJD2A Tudor,G9a inh,HP1b chromo inh,GLS inhibitor,BAZ2B inh
COc1cc(CC2C(=O)Nc3ccccc32)cc(C)c1O (centres undefined),-10%,35µM*,16%,-2%,-12%
CCOc1cc(/C=N/O)ccc1OCC(=O)Nc1cccc(C)c1,-4%,30%,19%,5%,19%
Cc1ccc(N2CCN(c3ccc(NC(=O)CCC(=O)O)cc3)CC2)cc1,-16%,?,9%,21%,3%
COc1cccc(N2CCN(Cc3nc(N)nc(Nc4ccccc4OC)n3)CC2)c1,-27%[57.1 µM],-5%[59 µM],18%,26%,50µM*
O=C(Nc1ccc2c(c1)OCCO2)C(C1CC1)N1CCN(c2ccc(C(F)(F)F)cn2)CC1 (centres undefined),·,·,·,6%,·
COc1ccc(/C=N/NC(=O)CCn2cnc(-c3ccccc3)c2-c2ccccc2)cc1,20µM*,?,?,4%,25µM*
Cc1cccc(C)c1NC(=O)c1sccc1SCC#N,-13%,11µM*,20%,-1%,-3%
CCN(Cc1ccccc1)C(=O)Cn1c(=O)n(-c2cccc(C)c2)c(=O)c2c1c1cc(C)ccc1n2C,11%,-2%[59 µM],38%,-4%,-1%
COc1ccc(CN2CCN(c3ccccn3)CC2)c(OC)c1,1.6µM*,?,?,·,79µM*
Cc1ccc(NC(=O)CN2C(=O)S/C(=C/c3ccc(O)c([N+](=O)[O-])c3)C2=O)cc1C,22µM*,·,?,10%,14µM*
COC(=O)C(CC(=O)c1ccc(Br)cc1)n1nc(C)cc1C (centres undefined),-13%,·,-8%,0%,?
Cc1ccc(O)c(N/C=C/C(=O)c2ccc(F)cc2)c1,-14%,35µM*,48%,20%,-4%
c1cncc(Nc2nc(-c3cccnc3)cs2)c1,-27%,?,14%,3%,4%
Cc1nc(-c2ccc(C)c(N3CCN(C(=O)Nc4cccc(Cl)c4C)CC3)c2)no1,4%,15%[59 µM],30%[57 µM],4%,1%
CC(C)(C)c1ccc(-c2cc(N)n[nH]2)cc1,?,-35%[59 µM],22%,24%,-28%
O=C(N/N=C/c1ccco1)c1cc(-c2ccccc2)n[nH]1,2%[11.4 µM],-9%[59 µM],28%,-9%,2%
Cc1ccc2c(c1)c1c(n2C)C(C(N)=O)CCC1 (centres undefined),-18%,40µM*,13%,3%,-29%
CN(C(=O)c1cccc(NC(=O)Cc2ccc([N+](=O)[O-])cc2)c1)C1CCCCC1,?,·,17%,17%,·
Cc1cc(C)cc(N(CC(=O)NCc2ccco2)C(=O)CCC(=O)Nc2ccccn2)c1,-14%,-14%,?,1%,-10%
COc1ccc(-c2csc(Nc3cccc(C)n3)n2)cc1C,-24%,50µM*,-28%,?,-34%
Cc1ccc(-n2c(C)cc(C(=O)CSc3nnnn3C)c2C)cc1,?,14µM*,-18%,-4%,50µM*
CCc1ccc(-n2c(C)cc(/C=N/NC(=O)c3ccncc3)c2C)cc1,?,·,-3%,-9%,40µM*
Cc1ccc(NC2c3ncccc3C(=O)N2Cc2ccco2)c(C)c1 (centres undefined),?,45µM*,16%,-3%,-33%
CCC(C)n1c(S(=O)(=O)O)nc2ccccc21 (centres undefined),-13%,79µM*,33%,-4%,?
CC1C(c2ccccc2)=Nn2c(=O)n(-c3ccccc3)c(=O)n21 (centres undefined),·,·,·,1%,·
SMILES,JMJD2A Tudor,G9a inh,HP1b chromo inh,GLS inhibitor,BAZ2B inh
COc1ccc(S(=O)(=O)N2CCN(c3ccc(F)cc3)CC2)cc1OC,2%,-1%,28%,4%,?
CC(CCN1CCN(c2ccccn2)CC1)c1ccccc1 (centres undefined),25µM*,28µM*,?,13%,?
CCCN(CCC)CCNc1c(NC2CCN(C(=O)OCC)CC2)c(=O)c1=O,-6%,-15%,87%,38%,8%
O=C(Nc1ccc(N2CCCCC2)cc1)c1ccc([N+](=O)[O-])o1,11µM*,40µM*,?,0%,28µM*
COCCn1c(SCCN2CCCCC2)nc2ccccc2c1=O,2.2µM*,?,?,9%,?
N#Cc1cnc(NN)nc1,0.79µM*,50µM*,?,?,22µM*
Cc1ccc(S(=O)(=O)NC(=O)Nc2ccc(N(C)C)cc2)cc1,22µM*,?,18µM*,14%,14µM*
CCCN(CCC)CCNc1c(N2CCN(C(=O)OCC)CC2)c(=O)c1=O,0%,79µM*,22%,4%,8%
COc1ccc(NC(=O)c2nc(SCc3ccccc3F)ncc2Cl)cc1,-18%,-15%[59 µM],32%,-25%,-6%
CCN(CC)S(=O)(=O)c1ccc(C(=O)NCc2n[nH]c(=S)n2-c2ccc(Cl)c(Cl)c2)cc1,-31%,16µM*,1%,?,-37%
COc1cccc(C(O)c2nc(-c3cncnc3)cs2)c1 (centres undefined),·,·,·,6%,·
COc1ccc(C)cc1Nc1n[n+](C)c(-c2c3ccccc3cc3ccccc23)s1,-20%,45µM*,48%,-5%,-17%[57.1 µM]
CCC(CC)C(=O)Nc1cc(-c2cccc(C)c2)nn1-c1ccccc1,-6%,12%[59 µM],25%[57 µM],-8%,14%
CCOC(=O)c1sc(NCCNc2nc(C)c(C(=O)OCC)s2)nc1C,50µM*,50µM*,8%,4%,-12%
Cc1cc(Cl)ccc1OCc1n[nH]c(=S)n1C1CCCCC1,-34%[57.1 µM],?,-10%,?,?
C=CCn1c(C)cc(-c2csc(N)n2)c1C,40µM*,?,?,25%,50µM*
CCc1c(C)nc(N2CCN(c3ccc(OC)cc3)CC2)[nH]c1=O,-6%,22%,17%,37%,6%
COC1(OC)N=C(N)C2(C#N)C(c3ccccc3)NC(C)=CC12C#N (centres undefined),-10%,·,31%,17%,-24%
CCc1ccccc1OCCCCN1CCCC1,7.9µM*,16µM*,-45%,14%,?
COc1ccc(NC(=O)C2Cc3c(-c4cccc(C(N)=O)c4)ccnc3O2)cc1 (centres undefined),·,·,·,1%,·
CN(CCOc1ccccc1)CC(O)COc1ccccc1 (centres undefined),-8%,?,13%,7%,-5%
CSc1ccc(CCNC(=O)Cn2nc(C)n3c(cc4sccc43)c2=O)cc1,-9%,7%[59 µM],24%,-1%,1%
Cc1cc2c(s1)c1cnn(Cc3ccc(C(C)C)cc3)c(=O)c1n2C,-3%,·,·,·,·
O=C(NC1CCCCC1NC(=O)c1ccco1)c1ccco1 (centres undefined),3%,-10%[59 µM],49%,0%,-1%
